Measurements taken from the supplement of paper PMC10849652.
About 7,900 targets were measured; listed, in parts, are those with a hit and a random draw of the rest. About 0.6% of all pairs of compound and target were hits.

How the values were obtained:
Test in all cases: log2 fold change, soluble protein after heating vs DMSO (PISA); higher = thermal stabilisation; K562 cells, 10 uM, 30 min; active = over 0.2 and 3.5 SD of the protein, either way, in both replicates (recomputed)
bafetinib = compound: Cc1ccc(NC(=O)c2ccc(CN3CC[C@H](N(C)C)C3)c(C(F)(F)F)c2)cc1Nc1nccc(-c2cncnc2)n1 [bafetinib]
Summary of the method: (§1)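 K562 cells at 2×10^6 cells/mL were given 10 μM compound for 30 min. Aliquots then went through 3 min of heating across 48°C-58°C, were pooled, and were extracted in PBS with 0.5% NP-40 at 4°C, and the supernatant after 21,000xg for 90 min was quantified by TMTpro 16plex LC-MS/MS with channel sums equalised. Thermal stability relative to control samples, from duplicates, is given as log2 fold change.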

[1] = compound: Cc1cccc(CC(=O)N2CCc3c2ccc(-c2cn(C)c4ncnc(N)c24)c3F)n1
Summary of the method: as §1

nilotinib = compound: Cc1cn(-c2cc(NC(=O)c3ccc(C)c(Nc4nccc(-c5cccnc5)n4)c3)cc(C(F)(F)F)c2)cn1 [nilotinib]
Summary of the method: as §1

[2] = compound: Cc1nc(Nc2n[nH]c3c2CN(C(=O)N[C@H](CN(C)C)c2ccccc2)C3(C)C)c2sccc2n1
Summary of the method: as §1

dasatinib = compound: Cc1nc(Nc2ncc(C(=O)Nc3c(C)cccc3Cl)s2)cc(N2CCN(CCO)CC2)n1 [dasatinib]
Summary of the method: as §1

[3] = compound: Cc1ncc(-c2ccnc(Nc3ccc(S(C)(=O)=O)cc3)n2)n1C(C)C
Summary of the method: as §1

[4] = compound: Cn1cc(-c2ccc3c(c2)CCN3C(=O)Cc2cccc(C(F)(F)F)c2)c2c(N)ncnc21
Summary of the method: as §1

[5] = compound: Cn1cc(-c2ccc3nnc(C(F)(F)c4ccc5ncccc5c4)n3n2)cn1
Summary of the method: as §1

tipifarnib = compound: Cn1cncc1[C@@](N)(c1ccc(Cl)cc1)c1ccc2c(c1)c(-c1cccc(Cl)c1)cc(=O)n2C [tipifarnib]
Summary of the method: as §1

mubritinib = compound: FC(F)(F)c1ccc(/C=C/c2nc(COc3ccc(CCCCn4ccnn4)cc3)co2)cc1 [mubritinib]
Summary of the method: as §1

[6] = compound: NC(=O)Nc1cc(-c2cccc(F)c2)sc1C(=O)N[C@H]1CCCNC1
Summary of the method: as §1

[7] = compound: NC(=O)c1cnc(N[C@@H]2CCCC[C@@H]2N)nc1Nc1cccc(-n2nccn2)c1
Summary of the method: as §1

[8] = compound: NC1(c2ccc(-c3nc4ccn5c(=O)[nH]nc5c4cc3-c3ccccc3)cc2)CCC1
Summary of the method: as §1

[9] = compound: NCC(=O)Nc1ccc(-n2nc(C(F)(F)F)cc2-c2ccc3c(ccc4ccccc43)c2)cc1
Summary of the method: as §1

entinostat = compound: Nc1ccccc1NC(=O)c1ccc(CNC(=O)OCc2cccnc2)cc1 [entinostat]
Summary of the method: as §1

vorinostat = compound: O=C(CCCCCCC(=O)Nc1ccccc1)NO [vorinostat]
Summary of the method: as §1

citarinostat = compound: O=C(CCCCCCNC(=O)c1cnc(N(c2ccccc2)c2ccccc2Cl)nc1)NO [citarinostat]
Summary of the method: as §1

silmitasertib = compound: O=C(O)c1ccc2c(c1)nc(Nc1cccc(Cl)c1)c1ccncc12 [silmitasertib]
Summary of the method: as §1

[10] = compound: O=C1NC(=O)C(c2cnc3ccccn23)=C1c1cn2c3c(cc(F)cc13)CN(C(=O)N1CCCCC1)CC2
Summary of the method: as §1

[11] = compound: c1cc(OCCN2CCCCC2)cc(-c2n[nH]c3ccc(-c4nnc[nH]4)cc23)c1
Summary of the method: as §1

Measured: log2 fold change

PHAX (UniProt Q9H814)
Sequence of UniProt Q9H814 (Q9H814 whole entry, looked up): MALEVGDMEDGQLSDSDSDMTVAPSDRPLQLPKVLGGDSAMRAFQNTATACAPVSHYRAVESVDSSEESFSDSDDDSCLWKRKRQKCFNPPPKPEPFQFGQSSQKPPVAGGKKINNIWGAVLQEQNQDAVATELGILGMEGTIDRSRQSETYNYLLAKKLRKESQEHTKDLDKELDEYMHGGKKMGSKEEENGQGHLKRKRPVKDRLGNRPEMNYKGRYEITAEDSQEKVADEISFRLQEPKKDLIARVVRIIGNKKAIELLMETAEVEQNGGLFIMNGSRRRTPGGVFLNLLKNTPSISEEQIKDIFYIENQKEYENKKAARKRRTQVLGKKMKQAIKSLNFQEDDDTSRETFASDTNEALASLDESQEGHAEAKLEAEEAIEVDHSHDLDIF
inactive: bafetinib -0.056 | [1] -0.117 | nilotinib 0.028 | [2] -0.176 | dasatinib 0.03 | [3] -0.096 | [4] -0.033 | [5] 0.006 | tipifarnib 0.011 | mubritinib 0.013 | [6] 0.008 | [7] -0.084 | [8] -0.003 | [9] 0.013 | entinostat -0.022 | vorinostat -0.006 | citarinostat 0.041 | silmitasertib 0.092 | [10] 0.046 | [11] -0.029

PTDSS1 (UniProt P48651)
inactive: bafetinib -0.125 | [1] 0.092 | nilotinib -0.166 | [2] 0.084 | dasatinib -0.002 | [3] 0.017 | [4] -0.089 | [5] 0.042 | tipifarnib 0.018 | mubritinib -0.074 | [6] 0.043 | [7] -0.045 | [8] 0.022 | [9] -0.007 | entinostat -0.058 | vorinostat 0.199 | citarinostat -0.051 | silmitasertib 0.091 | [10] 0.184 | [11] -0.06

POGLUT1 (UniProt Q8NBL1)
Sequence of UniProt Q8NBL1 (Q8NBL1 whole entry, looked up): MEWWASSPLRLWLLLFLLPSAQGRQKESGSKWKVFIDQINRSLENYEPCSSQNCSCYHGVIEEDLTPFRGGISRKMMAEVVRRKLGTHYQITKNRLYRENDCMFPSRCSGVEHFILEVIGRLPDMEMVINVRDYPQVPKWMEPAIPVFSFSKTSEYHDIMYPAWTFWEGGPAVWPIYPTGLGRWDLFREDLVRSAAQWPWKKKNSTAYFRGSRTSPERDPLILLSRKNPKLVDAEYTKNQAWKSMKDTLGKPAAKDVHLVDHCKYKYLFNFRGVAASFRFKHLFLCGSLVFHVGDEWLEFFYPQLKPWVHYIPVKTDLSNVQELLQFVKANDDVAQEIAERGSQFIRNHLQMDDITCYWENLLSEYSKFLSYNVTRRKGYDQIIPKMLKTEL
inactive: bafetinib 0.009 | [1] 0.122 | nilotinib -0.001 | [2] 0.03 | dasatinib 0.024 | [3] -0.049 | [4] -0.022 | [5] -0.073 | tipifarnib 0.048 | mubritinib -0.046 | [6] -0.043 | [7] -0.057 | [8] -0.008 | [9] -0.102 | entinostat -0.01 | vorinostat 0.112 | citarinostat -0.058 | silmitasertib 0 | [10] 0.019 | [11] -0.05

PITRM1 isoform 2 (UniProt Q5JRX3)
Sequence of UniProt Q5JRX3 (Q5JRX3 whole entry, looked up): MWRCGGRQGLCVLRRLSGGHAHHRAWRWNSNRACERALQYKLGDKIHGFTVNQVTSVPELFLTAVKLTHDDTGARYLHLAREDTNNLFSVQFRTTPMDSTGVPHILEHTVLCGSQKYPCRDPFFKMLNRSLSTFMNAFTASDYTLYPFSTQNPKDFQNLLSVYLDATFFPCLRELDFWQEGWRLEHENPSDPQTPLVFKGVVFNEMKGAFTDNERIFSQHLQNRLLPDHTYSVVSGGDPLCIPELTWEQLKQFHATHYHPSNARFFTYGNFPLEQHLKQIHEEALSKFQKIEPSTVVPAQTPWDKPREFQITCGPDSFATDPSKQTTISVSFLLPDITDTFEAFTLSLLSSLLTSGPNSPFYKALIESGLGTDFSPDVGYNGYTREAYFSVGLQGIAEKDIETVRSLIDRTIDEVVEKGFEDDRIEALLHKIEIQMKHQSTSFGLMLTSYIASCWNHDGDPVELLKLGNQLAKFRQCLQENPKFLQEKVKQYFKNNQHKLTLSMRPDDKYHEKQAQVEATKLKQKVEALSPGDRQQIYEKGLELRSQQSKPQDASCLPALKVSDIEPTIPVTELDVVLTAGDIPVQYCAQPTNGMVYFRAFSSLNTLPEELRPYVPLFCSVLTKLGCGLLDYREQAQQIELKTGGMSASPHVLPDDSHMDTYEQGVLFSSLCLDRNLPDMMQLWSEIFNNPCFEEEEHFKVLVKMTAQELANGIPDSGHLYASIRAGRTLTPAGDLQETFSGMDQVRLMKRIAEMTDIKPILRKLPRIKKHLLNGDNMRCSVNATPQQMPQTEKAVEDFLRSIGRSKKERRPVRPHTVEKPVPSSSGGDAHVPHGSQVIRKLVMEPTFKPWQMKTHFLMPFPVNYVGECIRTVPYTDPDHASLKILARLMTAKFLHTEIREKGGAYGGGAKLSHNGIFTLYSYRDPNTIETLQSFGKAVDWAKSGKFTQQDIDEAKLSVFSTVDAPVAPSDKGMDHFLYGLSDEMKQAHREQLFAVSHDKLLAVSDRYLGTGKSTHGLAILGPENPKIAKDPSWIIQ
inactive: bafetinib -0.052 | [1] -0.039 | nilotinib -0.108 | [2] 0.01 | dasatinib -0.132 | [3] -0.088 | [4] 0.119 | [5] -0.004 | tipifarnib 0.003 | mubritinib 0.005 | [6] 0.116 | [7] -0.077 | [8] -0.051 | [9] -0.061 | entinostat 0.097 | vorinostat 0.089 | citarinostat 0.104 | silmitasertib -0.045 | [10] 0.05 | [11] 0.096

PLCG1 isoform 2 (UniProt P19174)
Sequence of UniProt P19174 (P19174 whole entry, looked up): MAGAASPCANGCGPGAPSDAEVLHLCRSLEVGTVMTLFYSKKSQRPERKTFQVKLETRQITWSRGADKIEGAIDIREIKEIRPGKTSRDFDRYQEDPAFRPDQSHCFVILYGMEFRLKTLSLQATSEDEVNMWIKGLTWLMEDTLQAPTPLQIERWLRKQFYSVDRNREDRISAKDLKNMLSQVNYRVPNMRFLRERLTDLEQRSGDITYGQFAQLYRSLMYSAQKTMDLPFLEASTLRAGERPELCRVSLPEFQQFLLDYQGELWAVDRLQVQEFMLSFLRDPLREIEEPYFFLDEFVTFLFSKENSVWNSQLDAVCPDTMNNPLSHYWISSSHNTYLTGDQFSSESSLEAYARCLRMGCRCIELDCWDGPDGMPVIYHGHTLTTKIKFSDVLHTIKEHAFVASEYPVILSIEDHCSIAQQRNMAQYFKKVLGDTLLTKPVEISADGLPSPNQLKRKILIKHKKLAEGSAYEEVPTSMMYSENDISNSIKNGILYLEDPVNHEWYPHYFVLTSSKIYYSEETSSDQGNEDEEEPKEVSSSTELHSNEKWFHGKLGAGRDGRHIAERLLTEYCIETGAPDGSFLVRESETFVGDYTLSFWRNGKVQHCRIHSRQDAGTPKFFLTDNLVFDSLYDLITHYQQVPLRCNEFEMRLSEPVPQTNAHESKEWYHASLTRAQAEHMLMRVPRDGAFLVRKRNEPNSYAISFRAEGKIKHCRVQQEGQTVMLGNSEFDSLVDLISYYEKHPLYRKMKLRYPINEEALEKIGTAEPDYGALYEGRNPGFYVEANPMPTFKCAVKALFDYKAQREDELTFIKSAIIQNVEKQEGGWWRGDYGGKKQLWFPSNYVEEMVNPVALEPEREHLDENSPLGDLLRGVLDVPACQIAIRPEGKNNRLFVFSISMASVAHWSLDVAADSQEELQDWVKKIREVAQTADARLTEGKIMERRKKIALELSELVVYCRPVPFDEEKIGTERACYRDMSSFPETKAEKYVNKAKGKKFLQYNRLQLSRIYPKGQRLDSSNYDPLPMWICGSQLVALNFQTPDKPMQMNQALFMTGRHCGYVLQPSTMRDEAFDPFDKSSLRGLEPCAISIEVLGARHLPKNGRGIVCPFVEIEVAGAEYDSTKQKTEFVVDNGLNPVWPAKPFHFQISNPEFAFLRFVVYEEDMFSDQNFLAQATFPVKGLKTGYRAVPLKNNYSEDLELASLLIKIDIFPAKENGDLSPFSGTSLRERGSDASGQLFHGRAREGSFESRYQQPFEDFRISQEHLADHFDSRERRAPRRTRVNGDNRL
inactive: bafetinib -0.054 | [1] -0.08 | nilotinib -0.072 | [2] 0.079 | dasatinib -0.257 | [3] 0.024 | [4] 0.031 | [5] 0.005 | tipifarnib -0.144 | mubritinib 0.11 | [6] 0.01 | [7] -0.193 | [8] -0.197 | [9] -0.109 | entinostat 0.04 | vorinostat -0.003 | citarinostat 0.059 | silmitasertib 0.01 | [10] 0 | [11] -0.066

PLSCR1 (UniProt O15162)
Sequence of UniProt O15162 (O15162 whole entry, looked up): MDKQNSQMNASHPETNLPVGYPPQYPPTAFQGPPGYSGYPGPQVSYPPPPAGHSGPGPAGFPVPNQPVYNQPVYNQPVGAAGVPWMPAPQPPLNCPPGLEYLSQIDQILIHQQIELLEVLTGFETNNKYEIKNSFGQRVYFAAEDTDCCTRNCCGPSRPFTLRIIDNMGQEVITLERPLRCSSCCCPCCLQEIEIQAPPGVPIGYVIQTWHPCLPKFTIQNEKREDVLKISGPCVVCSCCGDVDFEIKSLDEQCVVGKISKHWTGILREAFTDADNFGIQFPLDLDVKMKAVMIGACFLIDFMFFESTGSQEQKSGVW
inactive: bafetinib 0.011 | [1] 0.002 | nilotinib -0.004 | [2] -0.022 | dasatinib 0.052 | [3] -0.032 | [4] 0.024 | [5] 0.048 | tipifarnib 0.036 | mubritinib 0.148 | [6] -0.092 | [7] -0.005 | [8] -0.111 | [9] -0.068 | entinostat -0.212 | vorinostat -0.082 | citarinostat 0.05 | silmitasertib 0.022 | [10] -0.081 | [11] -0.096

PCTP (UniProt Q9UKL6)
Sequence of UniProt Q9UKL6 (Q9UKL6 whole entry, looked up): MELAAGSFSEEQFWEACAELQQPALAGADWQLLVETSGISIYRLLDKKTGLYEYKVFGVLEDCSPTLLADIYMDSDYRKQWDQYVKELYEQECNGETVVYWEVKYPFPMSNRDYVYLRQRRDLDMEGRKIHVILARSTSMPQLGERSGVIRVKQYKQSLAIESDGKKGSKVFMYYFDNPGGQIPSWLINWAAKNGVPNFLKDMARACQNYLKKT
inactive: bafetinib -0.067 | [1] -0.004 | nilotinib -0.04 | [2] 0.114 | dasatinib -0.024 | [3] -0.017 | [4] 0.065 | [5] 0.036 | tipifarnib -0.104 | mubritinib 0.063 | [6] -0.078 | [7] -0.07 | [8] -0.023 | [9] -0.092 | entinostat 0.065 | vorinostat -0.051 | citarinostat 0.003 | silmitasertib 0.043 | [10] -0.061 | [11] 0.363

PFDN1 (UniProt O60925)
Sequence of UniProt O60925 (O60925 whole entry, looked up): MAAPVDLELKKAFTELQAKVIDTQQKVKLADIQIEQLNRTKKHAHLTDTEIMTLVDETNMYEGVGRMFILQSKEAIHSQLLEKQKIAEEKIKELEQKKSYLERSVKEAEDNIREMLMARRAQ
inactive: bafetinib 0.038 | [1] -0.041 | nilotinib 0.012 | [2] 0.026 | dasatinib 0.076 | [3] -0.023 | [4] 0.153 | [5] 0.328 | tipifarnib -0.061 | mubritinib 0.039 | [6] 0.013 | [7] 0.003 | [8] 0.002 | [9] -0.047 | entinostat 0.044 | vorinostat -0.056 | citarinostat 0.09 | silmitasertib -0.029 | [10] -0.05 | [11] -0.001
